In PubChem BioAssay (Tox21) one finds Potency and outcome data, which are given here for ten compounds.

Molecules are shown by their SMILES. “And” between values parts separate entries of the source, which are not always exact repeats. Equal entries are not always repeated. Inconclusive results are not listed. Where a structure was tested more than once in an assay, its records may differ in their call. The source made the active and inactive calls. Unless noted, calls come from the whole dose curve; as a rule, active = well fitted curve in the direction sought with a large enough effect in the repeat runs; inconclusive = weak or mixed curves; inactive = no such curve, though single readings can be large; an effect the other way counts as inactive or inconclusive.

A short description of assay [1]: A CellTox Green Cytotoxicity Assay to monitor cytotoxicity in HepG2 cells - 0 hour (AID 1224882). Note: nearly all actives have a fitted effect of over 35% in size. A digest of the protocol: (§1)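 HepG2 cells, 600/well, preincubated 5 h with CellTox Green dye, then exposed to Tox21 compounds in DMSO at 37 C for up to 40 h. Dead-cell DNA fluorescence read at the indicated time point.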
A short description of assay [2]: A CellTox Green Cytotoxicity Assay to monitor cytotoxicity in HepG2 cells - 32 hour (AID 1224883). Note: nearly all actives have a fitted effect of over 50% in size. Note: potency is the fitted concentration of half-maximal effect. The gist of the method: as §1
The nature of assay [3]: A CellTox Green Cytotoxicity Assay to monitor cytotoxicity in HEK293 cells - 8 hour (AID 1224884). Note: nearly all actives have a fitted effect of over 35% in size. Note: potency is the fitted concentration of half-maximal effect. The gist of the method: (§2)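 HEK293 cells, 600/well, were preincubated 5 hours and then exposed to compounds at 37 C for up to 40 hours. A cell-impermeant cyanine dye staining dead-cell DNA was read by fluorescence at 0, 8, 16, 24, 32 and 40 h time points.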
A short description of assay [4]: qHTS RealTime-Glo MT Cell Viability Assay in HepG2 cells - 16 hour (AID 1224885). Note: nearly all actives have a fitted effect of over 50% in size. Note: potency is the fitted concentration of half-maximal effect. The gist of the method: (§3)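 qHTS, HepG2, 600 cells/well, RealTime-Glo (NanoLuc + prosubstrate) added with cells; 5 h preincubation; DMSO compound addition; 37 C; luminescence at 0/8/16/24/32/40 h.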
The nature of assay [5]: qHTS RealTime-Glo MT Cell Viability Assay in HEK293 cells - 24 hour (AID 1224886). Note: nearly all actives have a fitted effect of over 50% in size. Note: potency is the fitted concentration of half-maximal effect. A digest of the protocol: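 Assay medium contained NanoLuc luciferase plus cell-permeant prosubstrate, added with HEK293 cells at 600 cells/well. After 5 h at 37 C/5% CO2 compounds were added; plates stayed at 37 C for 40 h with serial luminescence reads.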
Assay [6] in a line: qHTS RealTime-Glo MT Cell Viability Assay in HEK293 cells - 8 hour (AID 1224887). Note: nearly all actives have a fitted effect of over 50% in size. Note: potency is the fitted concentration of half-maximal effect. A digest of the protocol:
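600 cells/well were plated with the nonlytic NanoLuc/prosubstrate reagent, pre-incubated 5 h, then given 23 nL of compound in DMSO. Incubation at 37 C for 40 h, with luminescence from viable-cell-reduced substrate read repeatedly from 0 h.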

Assay [7] in a line: A CellTox Green Cytotoxicity Assay to monitor cytotoxicity in HEK293 cells - 16 hour (AID 1224888). Note: nearly all actives have a fitted effect of over 35% in size. Note: potency is the fitted concentration of half-maximal effect. A digest of the protocol: as §2
Assay [8] can be described thus: qHTS RealTime-Glo MT Cell Viability Assay in HepG2 cells - 0 hour (AID 1224889). Note: nearly all actives have a fitted effect of over 50% in size. A digest of the protocol:
as §3

The nature of assay [9]: A CellTox Green Cytotoxicity Assay to monitor cytotoxicity in HepG2 cells - 8 hour (AID 1224890). Note: nearly all actives have a fitted effect of over 45% in size. Note: potency is the fitted concentration of half-maximal effect. The gist of the method: as §1
Assay [10] is described as follows: qHTS assay to identify small molecule antagonists of the estrogen receptor alpha (ER-alpha) signaling pathway using the BG1 cell line in the presence of 0.1 nM 17-beta-estradiol - cell viability counter screen (AID 1259241). Note: nearly all actives have a fitted effect of over 40% in size. The gist of the method:
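VM7Luc4E2 cells (endogenous ER-alpha, 4×ERE-luciferase), hormone-starved 5 days in charcoal-stripped FBS, were treated with compounds plus 0.1 nM 17beta-estradiol for 22 hr at 37C; viability read in same wells as CellTiter-Fluor live-cell protease fluorescence.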

The nature of assay [11]: qHTS assay to identify small molecule antagonists of the androgen receptor (AR) signaling pathway using the MDA cell line in the presence of 0.5 nM R1881 - cell viability counter screen (AID 1259242). Note: nearly all actives have a fitted effect of over 45% in size. Note: potency is the fitted concentration of half-maximal effect. The gist of the method:
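MDA-kb2 cells (MMTV-luciferase, AR/GR responsive) were treated with compounds plus 0.5 nM R1881 (final) for 16 hr at 37C, 0% CO2. Viability was then read in the same wells as live-cell protease fluorescence (CellTiter-Fluor, 30 min).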

The target of assay [12] is Estrogen receptor (Homo sapiens) (UniProt P03372). Description: qHTS assay to identify small molecule antagonists of the estrogen receptor alpha (ER-alpha) signaling pathway using the BG1 cell line in the presence of 0.1 nM 17-beta-estradiol (AID 1259244). Note: nearly all actives have a fitted effect of over 50% in size. Note: potency is the fitted concentration of half-maximal effect. The gist of the method: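 VM7Luc4E2 cells (endogenous full-length ER-alpha, 4×ERE-luciferase), kept 5 days in phenol red-free, charcoal-stripped FBS medium; 4,000 cells/well. Compounds added with 0.1 nM (final) 17beta-estradiol, 22 hr at 37C; luminescence read with ONE-Glo after 30 min.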

Assay [13] in a line: qHTS assay to identify small molecule HDAC inhibitors (AID 1259364). Note: top concentration of the series differs between compounds; nearly all actives have a fitted effect of over 45% in size. The gist of the method: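 Wild-type HCT-116 cells, plated overnight at 37 C, exposed to compounds 2 hr at 37 C; luminogenic HDAC-Glo substrate then added 30 min at room temperature. Luminescence reports relative endogenous class I/II HDAC activity.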
The nature of assay [14]: qHTS assay to identify small molecule HDAC inhibitors - cell viability counter screen (AID 1259365). A digest of the protocol: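 Wild-type HCT-116 cells were seeded at 1,500 per well, incubated overnight at 37 C, then exposed to compounds in DMSO for 2hr. Viability was read by CellTiter-Glo luminescence after 30min at room temperature.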
The nature of assay [15]: qHTS assay to identify small molecule agonists of the sonic hedgehog signaling (Shh) pathway - cell viability counter screen (AID 1259366). Note: nearly all actives have a fitted effect of over 50% in size. Note: potency is the fitted concentration of half-maximal effect. A digest of the protocol: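 NIH/3T3-derived 3T3 Gli1-Luc cells (stable Gli1-responsive firefly luciferase reporter) were seeded, rested 4 hr at 37 C/5% CO2, then exposed to compounds in DMSO for 24 hr; viability was read by CellTiter-Fluor fluorescence in the same wells.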

Assay [16] can be described thus: qHTS assay to identify small molecule antagonists of the sonic hedgehog signaling (Shh) pathway - cell viability counter screen (AID 1259367). Note: nearly all actives have a fitted effect of over 55% in size. A digest of the protocol: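 Seed 3T3 Gli1-Luc cells at 2,000 per well; incubate 4 hr; add compound in DMSO, then conditioned medium; incubate at 37C with 5% CO2; add CellTiter-Fluor after 23 hr; read fluorescence 1 hr later.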

The nature of assay [17]: qHTS assay to identify small molecule agonists of the sonic hedgehog signaling (Shh) pathway (AID 1259368; calls by dose curve; note: series mostly up to about 92 µM; nearly all actives have a fitted effect of over 15% in size). A digest of the protocol:
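NIH/3T3-derived 3T3Gli1-Luc cells with stably integrated Gli1-driven firefly luciferase, 2,000 cells/well, compounds added after 4 hr. Incubated 24 hr at 37C, 5% CO2; luminescence read after 30 min with luciferase reagent at room temperature.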

Assay [18] in a line: qHTS assay to identify small molecule antagonists of the sonic hedgehog signaling (Shh) pathway (AID 1259369; calls by dose curve; note: nearly all actives have a fitted effect of over 45% in size; note: potency is the fitted concentration of half-maximal effect). A digest of the protocol:
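NIH/3T3-derived Gli1-Luc reporter cells plated 4 h, dosed with compound, then stimulated with conditioned medium for 24 h at 37 C. Firefly luciferase luminescence read after 30 min with detection reagent at room temperature.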

A short description of assay [19]: qHTS assay to identify small molecule phospholipidosis (PLD) inducers (AID 1259344; active = well fitted curve in the direction sought with a large enough effect; an effect the other way counts as inactive or inconclusive). A digest of the protocol:
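Quantitative HTS in HepG2: compound plus LipidTOX Red dye for 24 h, paraformaldehyde fixation with Hoechst 33342, widefield high-content imaging; amiodarone as positive and DMSO as negative control.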

Assay [20] has as its target Androgen receptor (Homo sapiens) (UniProt P10275). The experiment in a line: qHTS assay to identify small molecule antagonists of the androgen receptor (AR) signaling pathway using the MDA cell line in the presence of 0.5 nM R1881 (AID 1259243). Note: nearly all actives have a fitted effect of over 50% in size. The gist of the method:
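MDA-kb2 cells (MMTV-luciferase, responsive to AR and GR) at 3,000/well, rested 5 h at 37C, 0% CO2, then given compounds plus 0.5 nM R1881 (final) for 16 hr. Luciferase read with ONE-Glo after 30 min at room temperature.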

Sequence of Androgen receptor (Homo sapiens) (P10275 whole entry, looked up): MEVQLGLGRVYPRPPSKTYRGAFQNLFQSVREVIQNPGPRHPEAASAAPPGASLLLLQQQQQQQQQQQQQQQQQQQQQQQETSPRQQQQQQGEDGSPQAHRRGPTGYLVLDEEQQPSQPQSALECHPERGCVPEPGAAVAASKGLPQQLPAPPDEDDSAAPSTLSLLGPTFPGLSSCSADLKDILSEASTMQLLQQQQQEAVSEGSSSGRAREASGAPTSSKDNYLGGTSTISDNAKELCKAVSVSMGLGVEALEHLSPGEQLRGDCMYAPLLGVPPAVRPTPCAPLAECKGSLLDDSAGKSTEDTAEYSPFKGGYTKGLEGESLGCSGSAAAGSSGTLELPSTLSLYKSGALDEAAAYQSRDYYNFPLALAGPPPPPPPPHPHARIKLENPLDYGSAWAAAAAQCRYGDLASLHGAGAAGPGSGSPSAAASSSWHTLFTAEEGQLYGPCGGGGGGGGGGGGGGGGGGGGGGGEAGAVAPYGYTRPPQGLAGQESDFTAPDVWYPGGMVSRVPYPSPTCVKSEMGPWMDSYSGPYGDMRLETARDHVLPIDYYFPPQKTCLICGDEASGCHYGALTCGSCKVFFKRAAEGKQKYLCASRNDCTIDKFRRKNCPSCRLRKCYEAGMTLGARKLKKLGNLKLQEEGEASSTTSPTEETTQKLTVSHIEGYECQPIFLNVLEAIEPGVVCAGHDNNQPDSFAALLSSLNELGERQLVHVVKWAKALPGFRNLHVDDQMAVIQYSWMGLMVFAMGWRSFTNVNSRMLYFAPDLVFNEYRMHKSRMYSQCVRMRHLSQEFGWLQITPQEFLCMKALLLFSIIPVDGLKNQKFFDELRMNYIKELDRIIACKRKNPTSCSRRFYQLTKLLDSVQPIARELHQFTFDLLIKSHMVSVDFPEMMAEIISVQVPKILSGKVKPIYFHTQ
Sequence of Estrogen receptor (Homo sapiens) (P03372 whole entry, looked up): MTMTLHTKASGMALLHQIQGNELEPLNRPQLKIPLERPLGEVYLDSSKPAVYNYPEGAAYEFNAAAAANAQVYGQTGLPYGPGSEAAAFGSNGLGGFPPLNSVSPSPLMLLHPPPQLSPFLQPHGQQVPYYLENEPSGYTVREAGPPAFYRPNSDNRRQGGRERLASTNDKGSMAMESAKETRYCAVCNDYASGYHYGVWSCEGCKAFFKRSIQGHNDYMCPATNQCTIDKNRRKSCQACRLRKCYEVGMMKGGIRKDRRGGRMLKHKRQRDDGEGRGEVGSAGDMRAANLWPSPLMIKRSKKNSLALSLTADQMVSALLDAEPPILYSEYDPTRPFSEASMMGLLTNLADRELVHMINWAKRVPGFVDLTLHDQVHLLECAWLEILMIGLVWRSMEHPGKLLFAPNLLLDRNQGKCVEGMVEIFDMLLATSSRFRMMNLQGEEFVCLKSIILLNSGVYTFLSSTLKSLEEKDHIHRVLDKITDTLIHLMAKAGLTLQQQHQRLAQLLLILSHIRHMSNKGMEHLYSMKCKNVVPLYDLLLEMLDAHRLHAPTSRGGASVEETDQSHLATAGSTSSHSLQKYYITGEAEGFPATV

`C=C(C)C(=O)OCC(C)O` (stereo not drawn): the Potency entry in assay [1], in [2], in [3], in assay [4], in assay [5] and in assay [6] was “inactive” in each case. The Potency entry in assay [7], in assay [8], in assay [9], in [10], in assay [11] and in assay [12] was “inactive” each time. In addition, the Potency entry in assay [13], in assay [14], in [15], in assay [16] and in assay [18] was “inactive” each time. Further, the compound was called inactive in [17].
For `CCCCCCCCCCCCCCCC[N+](C)(C)Cc1ccccc1`, the Potency entry in [1], in assay [8], in assay [10], in assay [19], in assay [13] and in assay [14] was “inactive” each time. Also, the Potency result in [16] is “inactive”. Moreover, the Potency was 25.3 µM (active) and 15.8 µM (active) and 10.7 µM (active) in assay [2]; 45 µM (active) and 15.8 µM (active) and 21.3 µM (active) in assay [3]; 25.3 µM (active) and 19.8 µM (active) and 21.3 µM (active) in [4]; 8.98 µM (active) and 22.3 µM (active) and 3.01 µM (active) in assay [5]; 50.5 µM (active) and 49.8 µM (active) and inactive in assay [6]; 50.5 µM (active) and 44.4 µM (active) and 23.9 µM (active) in assay [7]. The Potency was 63.6 µM (active) and 35.3 µM (active) and 26.8 µM (active) in assay [9]; 50.1 µM (active) and 55.5 µM (active) and 26.6 µM (active) in assay [11]; 63.1 µM (active) and 55.5 µM (active) in assay [12]; 70.8 µM (active) and 35 µM (active) in [15]; 1.78 µM (active) and 6.98 µM (active) and 150 nM (active) in assay [18]. In assay [17], the outcome was inactive.
Take `CC(O)(P(=O)(O)O)P(=O)(O)O`: the Potency result in assay [1], in assay [2], in [3], in [4], in assay [6] and in assay [7] was “inactive” each time. Also, the Potency entry in [8], in [9], in assay [10], in [11], in [19] and in assay [13] was “inactive” in each case. The Potency entry in [14], in [15], in [16] and in [18] was “inactive” throughout. In addition, the Potency entry in assay [5] was “inactive and 436 nM (active)”. Further, in assay [17], the call was inactive.
As to `Nc1c2c(nc3ccccc13)CCCC2`, the Potency result in assay [1], in assay [2], in [3], in [4], in assay [5] and in assay [6] was “inactive” each time. The Potency result in assay [7], in assay [8], in assay [9], in assay [10], in assay [11] and in assay [12] was “inactive” in each case. For the same compound, the Potency result in [13], in assay [14], in assay [15] and in assay [16] was “inactive” throughout. Besides, the result in assay [17] was inactive. Besides, the Potency in assay [18] was 8.63 µM (active) and 13.7 µM (active).
As for `COc1ccc(C(Cl)=C(c2ccc(OC)cc2)c2ccc(OC)cc2)cc1`, the Potency result in assay [1], in assay [2], in [4], in assay [5], in assay [6] and in assay [7] was “inactive” each time. For the same compound, the Potency entry in assay [8], in assay [9], in assay [10], in [11], in assay [19] and in [13] was “inactive” throughout. For the same compound, the Potency result in [14], in [15], in [16] and in assay [18] was “inactive” each time. In addition, the Potency result in assay [3] was “inactive and 43.6 µM (active)”; in assay [12], 2.72 µM (active) and 7.7 µM (active) and 2.11 µM (active). Also, the outcome in [17] was inactive.
Consider `NS(=O)(=O)O`, for which the Potency result in assay [1], in assay [2], in [3], in assay [4], in [5] and in assay [6] was “inactive” in each case. For the same compound, the Potency entry in assay [7], in [8], in [9], in assay [10], in assay [11] and in [13] was “inactive” each time. Moreover, the Potency entry in assay [14], in [15], in [16] and in assay [18] was “inactive” each time. Further, the compound was called inactive in [17].
`O=CC(=O)c1ccccc1`: the Potency entry in assay [1], in assay [2], in assay [3], in assay [4], in assay [5] and in assay [6] was “inactive” throughout. In addition, the Potency entry in assay [7], in assay [8], in assay [9], in assay [10], in assay [11] and in [12] was “inactive” throughout. For the same compound, the Potency entry in assay [13], in [15], in assay [16] and in assay [18] was “inactive” in each case. Moreover, the call in [17] was inactive.
For the compound `O=C(O)c1ccccc1`, the Potency result in [1], in [2], in assay [3], in [4], in assay [5] and in assay [6] was “inactive” in each case. The Potency result in [7], in assay [8], in assay [9], in assay [10], in [11] and in assay [12] was “inactive” each time. Moreover, the Potency entry in [13], in [14], in assay [15], in assay [16] and in assay [18] was “inactive” throughout. Besides, the outcome in assay [17] was inactive.
As to `CCCCC1(COC(=O)CCC(=O)O)C(=O)N(c2ccccc2)N(c2ccccc2)C1=O`, the Potency result in assay [1], in assay [2], in assay [3], in [4], in assay [5] and in [6] was “inactive” each time. The Potency entry in assay [7], in assay [8], in [9], in [10], in [11] and in assay [20] was “inactive” throughout. Also, the Potency result in assay [12], in assay [19], in [13], in assay [14], in [15] and in [16] was “inactive” each time. The Potency entry in assay [18] was “inactive”. The call in assay [17] was inactive.
For `CCN(CC)C(=O)c1cccc(C)c1`, the Potency entry in assay [1], in [2], in assay [3], in assay [4], in assay [5] and in [6] was “inactive” each time. In addition, the Potency result in assay [7], in assay [8], in assay [9], in assay [10], in assay [11] and in [12] was “inactive” throughout. Also, the Potency result in assay [19], in [13], in [14], in [15], in [16] and in assay [18] was “inactive” throughout. Moreover, in assay [17], the call was inactive.
